The full data set covers some 8,800 targets. This sample favours those with a hit. About 0.5% of all pairs of compound and target were hits. A number with no mark means an inactive call.

Chain of UniProt P67936 (P67936 whole entry, looked up): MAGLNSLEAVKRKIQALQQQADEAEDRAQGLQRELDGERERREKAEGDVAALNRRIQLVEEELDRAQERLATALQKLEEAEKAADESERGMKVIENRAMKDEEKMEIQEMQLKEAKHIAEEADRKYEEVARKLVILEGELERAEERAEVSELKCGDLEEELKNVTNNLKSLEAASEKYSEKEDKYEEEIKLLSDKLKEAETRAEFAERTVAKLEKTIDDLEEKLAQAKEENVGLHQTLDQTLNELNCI
Chain of UniProt Q9NZ01 (Q9NZ01 whole entry, looked up): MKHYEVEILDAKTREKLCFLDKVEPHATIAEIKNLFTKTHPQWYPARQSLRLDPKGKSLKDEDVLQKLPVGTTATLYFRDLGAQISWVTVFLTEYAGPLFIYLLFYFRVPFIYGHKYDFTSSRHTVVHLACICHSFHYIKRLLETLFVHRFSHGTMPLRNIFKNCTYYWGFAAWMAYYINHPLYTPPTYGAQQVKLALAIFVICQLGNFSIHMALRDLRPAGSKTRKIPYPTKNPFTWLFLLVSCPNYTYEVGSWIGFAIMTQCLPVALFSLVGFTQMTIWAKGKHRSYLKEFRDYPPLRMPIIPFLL
Chain of UniProt Q07157 (Q07157 whole entry, looked up): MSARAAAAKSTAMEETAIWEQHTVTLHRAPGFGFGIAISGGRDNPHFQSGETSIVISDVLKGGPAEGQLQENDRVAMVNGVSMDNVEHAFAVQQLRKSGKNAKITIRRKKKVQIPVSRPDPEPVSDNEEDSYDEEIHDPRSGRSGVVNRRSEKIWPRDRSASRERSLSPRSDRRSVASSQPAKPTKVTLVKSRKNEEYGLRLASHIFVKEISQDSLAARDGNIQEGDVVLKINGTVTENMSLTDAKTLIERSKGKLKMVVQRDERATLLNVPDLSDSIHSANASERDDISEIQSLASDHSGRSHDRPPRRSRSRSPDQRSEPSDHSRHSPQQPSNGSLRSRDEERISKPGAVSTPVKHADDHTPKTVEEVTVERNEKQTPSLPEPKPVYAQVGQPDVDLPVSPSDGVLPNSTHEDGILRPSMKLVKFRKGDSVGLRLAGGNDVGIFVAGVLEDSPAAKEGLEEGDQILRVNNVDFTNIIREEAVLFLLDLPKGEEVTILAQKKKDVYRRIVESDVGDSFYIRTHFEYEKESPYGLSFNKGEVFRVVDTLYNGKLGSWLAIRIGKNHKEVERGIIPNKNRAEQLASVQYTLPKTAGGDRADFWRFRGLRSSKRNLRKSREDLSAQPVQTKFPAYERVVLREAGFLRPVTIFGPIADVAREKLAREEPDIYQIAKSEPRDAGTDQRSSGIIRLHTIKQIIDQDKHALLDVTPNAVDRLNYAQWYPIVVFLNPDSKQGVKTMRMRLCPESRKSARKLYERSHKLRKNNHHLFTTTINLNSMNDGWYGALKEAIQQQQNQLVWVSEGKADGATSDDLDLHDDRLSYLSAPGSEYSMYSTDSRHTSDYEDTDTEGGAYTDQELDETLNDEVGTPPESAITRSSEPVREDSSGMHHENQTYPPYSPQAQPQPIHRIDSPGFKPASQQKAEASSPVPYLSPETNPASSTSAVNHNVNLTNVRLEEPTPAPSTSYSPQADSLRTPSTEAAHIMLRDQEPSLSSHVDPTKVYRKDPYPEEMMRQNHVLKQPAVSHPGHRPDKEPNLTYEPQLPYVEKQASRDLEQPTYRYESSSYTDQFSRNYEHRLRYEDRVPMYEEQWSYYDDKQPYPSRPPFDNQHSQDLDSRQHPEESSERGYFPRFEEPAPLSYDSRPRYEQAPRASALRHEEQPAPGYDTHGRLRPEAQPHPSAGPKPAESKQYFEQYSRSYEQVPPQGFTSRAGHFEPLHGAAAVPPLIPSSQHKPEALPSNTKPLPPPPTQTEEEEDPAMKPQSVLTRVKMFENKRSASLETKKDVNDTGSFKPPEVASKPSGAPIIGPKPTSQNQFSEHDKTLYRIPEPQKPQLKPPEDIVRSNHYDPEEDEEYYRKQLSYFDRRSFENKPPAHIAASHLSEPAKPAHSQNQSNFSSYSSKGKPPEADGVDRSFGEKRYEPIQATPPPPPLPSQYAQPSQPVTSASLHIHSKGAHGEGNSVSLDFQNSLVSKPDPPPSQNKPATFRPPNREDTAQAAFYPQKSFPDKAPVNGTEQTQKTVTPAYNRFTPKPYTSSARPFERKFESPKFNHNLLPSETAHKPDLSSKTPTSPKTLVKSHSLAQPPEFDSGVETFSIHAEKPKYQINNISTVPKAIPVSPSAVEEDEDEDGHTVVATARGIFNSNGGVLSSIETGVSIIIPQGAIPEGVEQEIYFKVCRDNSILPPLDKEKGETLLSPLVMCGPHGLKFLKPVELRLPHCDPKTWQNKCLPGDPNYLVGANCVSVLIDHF
Chain of UniProt Q96K49 (Q96K49 whole entry, looked up): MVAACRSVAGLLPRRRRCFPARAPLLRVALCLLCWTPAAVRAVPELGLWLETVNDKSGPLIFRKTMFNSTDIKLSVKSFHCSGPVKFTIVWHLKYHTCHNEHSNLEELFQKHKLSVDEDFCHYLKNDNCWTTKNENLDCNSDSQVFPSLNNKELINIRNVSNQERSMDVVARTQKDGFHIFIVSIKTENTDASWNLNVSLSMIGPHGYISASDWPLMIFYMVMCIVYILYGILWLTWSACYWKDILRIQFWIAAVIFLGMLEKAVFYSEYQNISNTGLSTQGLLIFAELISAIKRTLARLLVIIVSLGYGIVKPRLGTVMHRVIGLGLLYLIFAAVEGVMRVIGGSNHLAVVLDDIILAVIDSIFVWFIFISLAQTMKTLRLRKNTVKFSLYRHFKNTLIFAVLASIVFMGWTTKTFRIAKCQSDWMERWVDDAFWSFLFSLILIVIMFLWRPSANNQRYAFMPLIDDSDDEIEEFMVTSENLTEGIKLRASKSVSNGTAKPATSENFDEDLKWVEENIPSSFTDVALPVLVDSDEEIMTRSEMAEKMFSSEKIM
Chain of UniProt P42167 (P42167 whole entry, looked up): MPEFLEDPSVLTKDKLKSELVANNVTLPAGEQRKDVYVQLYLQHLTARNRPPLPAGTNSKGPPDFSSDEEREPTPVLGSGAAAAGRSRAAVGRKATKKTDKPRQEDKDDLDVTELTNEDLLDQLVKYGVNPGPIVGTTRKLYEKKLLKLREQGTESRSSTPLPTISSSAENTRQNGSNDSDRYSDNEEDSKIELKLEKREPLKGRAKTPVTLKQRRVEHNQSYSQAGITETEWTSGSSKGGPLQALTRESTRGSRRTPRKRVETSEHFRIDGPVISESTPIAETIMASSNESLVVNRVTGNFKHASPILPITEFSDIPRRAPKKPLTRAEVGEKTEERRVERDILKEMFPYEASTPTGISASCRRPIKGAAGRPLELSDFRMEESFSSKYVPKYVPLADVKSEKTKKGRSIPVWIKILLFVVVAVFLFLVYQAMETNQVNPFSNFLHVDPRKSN
Chain of UniProt Q5T6F2 (Q5T6F2 whole entry, looked up): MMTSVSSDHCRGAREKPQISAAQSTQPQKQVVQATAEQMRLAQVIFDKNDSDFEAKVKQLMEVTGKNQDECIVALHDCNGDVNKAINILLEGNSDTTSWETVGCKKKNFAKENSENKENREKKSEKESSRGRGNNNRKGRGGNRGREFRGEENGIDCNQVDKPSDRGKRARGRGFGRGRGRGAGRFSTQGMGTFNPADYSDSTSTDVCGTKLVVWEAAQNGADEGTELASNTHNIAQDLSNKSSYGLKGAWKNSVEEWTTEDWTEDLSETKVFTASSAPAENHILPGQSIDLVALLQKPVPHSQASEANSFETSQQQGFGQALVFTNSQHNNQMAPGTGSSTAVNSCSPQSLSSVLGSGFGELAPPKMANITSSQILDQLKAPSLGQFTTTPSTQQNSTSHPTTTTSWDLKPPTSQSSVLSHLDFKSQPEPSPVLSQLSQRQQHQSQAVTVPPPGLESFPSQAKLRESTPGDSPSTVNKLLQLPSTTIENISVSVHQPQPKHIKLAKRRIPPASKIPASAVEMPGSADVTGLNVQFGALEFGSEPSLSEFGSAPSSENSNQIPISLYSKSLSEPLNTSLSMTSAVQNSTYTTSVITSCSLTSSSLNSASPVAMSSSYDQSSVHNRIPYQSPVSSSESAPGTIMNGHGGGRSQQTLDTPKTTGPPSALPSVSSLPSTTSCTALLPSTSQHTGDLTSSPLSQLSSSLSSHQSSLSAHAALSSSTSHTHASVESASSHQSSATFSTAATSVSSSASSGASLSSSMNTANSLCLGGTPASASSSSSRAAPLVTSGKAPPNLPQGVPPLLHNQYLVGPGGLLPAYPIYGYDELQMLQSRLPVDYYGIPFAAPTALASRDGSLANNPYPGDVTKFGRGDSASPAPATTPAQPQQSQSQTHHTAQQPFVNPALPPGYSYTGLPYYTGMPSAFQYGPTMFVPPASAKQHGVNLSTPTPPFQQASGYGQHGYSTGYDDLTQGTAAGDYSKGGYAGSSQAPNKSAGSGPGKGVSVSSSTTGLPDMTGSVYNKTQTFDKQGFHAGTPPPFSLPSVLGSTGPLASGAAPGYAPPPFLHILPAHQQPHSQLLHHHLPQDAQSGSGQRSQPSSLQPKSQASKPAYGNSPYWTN
Chain of UniProt Q5R3I4 (Q5R3I4 whole entry, looked up): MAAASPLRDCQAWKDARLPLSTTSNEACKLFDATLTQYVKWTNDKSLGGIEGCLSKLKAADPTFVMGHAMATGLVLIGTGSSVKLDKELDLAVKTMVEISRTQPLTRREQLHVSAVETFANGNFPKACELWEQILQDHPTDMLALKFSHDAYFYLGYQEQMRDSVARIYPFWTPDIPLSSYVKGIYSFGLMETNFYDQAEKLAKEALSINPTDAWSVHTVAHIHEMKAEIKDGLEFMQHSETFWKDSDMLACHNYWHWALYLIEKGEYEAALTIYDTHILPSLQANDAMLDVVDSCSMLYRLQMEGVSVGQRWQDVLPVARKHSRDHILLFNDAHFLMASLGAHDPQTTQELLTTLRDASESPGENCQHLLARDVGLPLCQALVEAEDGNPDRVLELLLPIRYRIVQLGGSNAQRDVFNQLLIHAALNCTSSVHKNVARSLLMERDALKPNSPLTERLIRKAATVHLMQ

Compound in the experiment: CNC(=O)c1ccc(Nc2ncc(C(F)(F)F)c(NCc3nccnc3N(C)S(C)(=O)=O)n2)cc1 [defactinib]
In words: log2 fold change, soluble protein after heating vs DMSO (PISA); higher = thermal stabilisation; K562 lysate, 10 uM; active = over 0.2 and 3.5 SD of the protein, either way, in both replicates (recomputed). The essentials:
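Quantification was by TMTpro 16plex LC-MS/MS with equalised channel sums, applied to the supernatant after 21,000xg for 90 min. Samples were crude K562 extract at 1 mg/mL protein in PBS pH 7.4 with 1 mM MgCl2, treated with 10 μM compound for 30 min, heated for 3 min across 48°C-58°C, pooled and brought to 0.5% NP-40 at 4°C. Values are log-two fold changes in thermal stability relative to solvent controls, from duplicates.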
For TPP2 (UniProt Q5VZU9), the log2 fold change is 0.062. Take TUBGCP3 (UniProt Q96CW5): the log2 fold change was 0.022. TEX30 (UniProt Q5JUR7): the log2 fold change is -0.097. For TPM1 isoform 4 (UniProt P09493) the value was -0.031. Turning to TRAPPC9 isoform 2 (UniProt Q96Q05), the log2 fold change is -0.011. To TUT4 (UniProt Q5TAX3) belongs 0.002; to TRIM33 (UniProt H0Y612), -0.007. With TECR (UniProt Q9NZ01), the log2 fold change is 0.052. Consider TP53RK (UniProt Q96S44), for which the log2 fold change was 0.019. With THEMIS2 (UniProt Q5TEJ8), the log2 fold change was 0.028. On to TTC38 (UniProt Q5R3I4), for which the log2 fold change is 0.001. Consider TPM4 (UniProt P67936), for which the log2 fold change was 0.019. Take TMOD1 (UniProt P28289): the log2 fold change was 0.046. Regarding TOX4 (UniProt O94842), the log2 fold change is 0.025. For the target TMEM199 (UniProt Q8N511), the log2 fold change was -0.023. In the case of UBE4A isoform 2 (UniProt Q14139), the log2 fold change is 0.011. To TMEM87B (UniProt Q96K49) belongs -0.032. On to TMPO (UniProt P42167), for which the log2 fold change was -0.015. On to TTI2 (UniProt Q6NXR4), for which the log2 fold change is 0.069. On to TUBB3 (UniProt Q13509), for which the log2 fold change is 0.023. With TUBB (UniProt P07437), the log2 fold change was 0.007. For TLK1 isoform 2 (UniProt Q9UKI8), the log2 fold change is 0.16. To TRA2A (UniProt Q13595) belongs 0.171; to TBL2 (UniProt Q9Y4P3), 0.039. For the target UBR4 (UniProt Q5T4S7), the log2 fold change was 0.006.

With TPM4 isoform 2 (UniProt P67936), the log2 fold change is -0.059. As to TBL3 (UniProt Q12788), the log2 fold change was 0.016.

As for TTF2 (UniProt Q9UNY4), the log2 fold change was 0.069. For TJP1 isoform 2 (UniProt Q07157) the value was -0.018; for TRIM65 (UniProt Q6PJ69), 0.024; for UBE3C (UniProt Q15386), 0.033. For the target UBAP2 (UniProt Q5T6F2), the log2 fold change was -0.003.

Take TUBA1B (UniProt P68363): the log2 fold change is -0.03. To TSPAN13 (UniProt O95857) belongs 0.017.

Source of the values: the supplement of paper PMC10849652.
